58 sequences from the supplement of paper PMC11417369 can be followed below.

The full ranking holds about 25,000 sequences; the median of “ln(normalized median fluorescence intensity)” is about 9.3, and the highest 2% start at about 10. The entries come from a sample that favours the highest values as a whole.

This assay relates to PF3D7_0420300 AP2 domain 1 (GST-tagged). The experiment in a line: gcPBM binding intensity (ln(normalized median fluorescence intensity)); higher = stronger DNA binding. Put shortly:
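DNA-binding domains from P. falciparum, fused to GST and produced in E. coli, were put on an Agilent 4 × 180k double-stranded probe array for 1 h in 1× PBS holding 1% milk, 0.2 mg/ml BSA, 0.5% salmon testes DNA and 0.03% Triton X-100. Probes were primer-extended, 36 bp long and drawn from intergenic genomic regions, with negative controls included. After Alexa488 anti-GST antibody detection and a 488 nm scan, binding intensity was set as the highest Masliner-normalised natural-log median intensity across replicate spots of either probe orientation.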
Consider “AGGATATGCAGACACACACACATATAGATTTATATA [CACACA_site7100]”, for which the “gcPBM binding intensity (ln)” value is 9.73.

Turning to “ATAAAAATAAAATGGACACACATATATACATATTTG [CACACA_site3277]”, the “gcPBM binding intensity (ln)” value is 9.68.

With “TTAATATAAGCAAATACACACACACCGATATATATA [CACACA_site9269]”, the “gcPBM binding intensity (ln)” value turned out to be 10.2.

For “AACACCCATGGACACACACACATATATATATATATA [CACACA_site5809]”, the “gcPBM binding intensity (ln)” value was 9.92.

Turning to “AACAAAAAAACAAACACACACACACCCATATATATA [CACACA_site3652]”, the “gcPBM binding intensity (ln)” value came out at 9.98.

“AATGGCAAAATAGGCACACACACATATACATATATA [CACACA_site1058]”: the “gcPBM binding intensity (ln)” value came out at 10.1.

Turning to “AAAAACGATTAATGTGTACACACATAGTTATAAACA [CACACA_site8659]”, the “gcPBM binding intensity (ln)” value is 9.74.

“ATAATATAAATATACACACACACATATATATATATA [CACACA_site2905]”: the “gcPBM binding intensity (ln)” value was 9.91.

For “AAAAAAAAAGATCACACACACATAAATATAAACAAA [CACACA_site5285]”, the “gcPBM binding intensity (ln)” value is 10.2.

For “ATAAATGACAAATTAACACACATATATTATAGATAT [CACACA_site7770]”, the “gcPBM binding intensity (ln)” value turned out to be 9.68.

Turning to “TATATAAACACGTACACACACATATAGGTATTTATA [CACACA_site7615]”, the “gcPBM binding intensity (ln)” value stood at 9.97.

As for “TACATACATACATACACACACACATATAAATACATA [CACACA_site4626]”, the “gcPBM binding intensity (ln)” value came to 10.2.

With “GGAGCACCCAGACACACACACACATATATATATATA [CACACA_site336]”, the “gcPBM binding intensity (ln)” value stood at 10.1.

Consider “CATTTTAAAACAGACACACACCAAAAAAAAAAAAAA [CACACA_site6259]”, for which the “gcPBM binding intensity (ln)” value is 9.4.

On to “CTTTGCCTTAAAAAGGAACACACATGCTTTTTTTAG [CACACA_site8219]”, for which the “gcPBM binding intensity (ln)” value was 9.22.

As for “TTATTATTAAGACACACACACAAAAAAAAAAAAAAA [CACACA_site6805]”, the “gcPBM binding intensity (ln)” value amounted to 9.73.

Take “TATACATAGAAACACACACACATATATATATATATA [CACACA_site2248]”: the “gcPBM binding intensity (ln)” value came to 9.79.

Consider “TATAAACACCCATATAAACACACATACATACATACA [CACACA_site8791]”, for which the “gcPBM binding intensity (ln)” value turned out to be 9.58.

Regarding “CATGTGTTCTATATTTATGTCTAACTTTTTAATTAA [CACACA_negctrl_site904]”, the “gcPBM binding intensity (ln)” value was found to be 9.43.

In the case of “AATTCATTATATATACGTACATATTTCTGTATAAAA [XGTACX_site6371]”, the “gcPBM binding intensity (ln)” value worked out at 9.24.

“TATAAAATGACTATATATAATATTAAAAAAAAAAAA [TGCATGCA_negctrl_site387]”: the “gcPBM binding intensity (ln)” value amounted to 9.11.

Regarding “CATATTAAAAATACATGTACATATATATTTAATATA [XGTACX_site8580]”, the “gcPBM binding intensity (ln)” value came to 9.08.

As for “AATGTGTATATATATACACACACATATATATATTTT [CACACA_site8596]”, the “gcPBM binding intensity (ln)” value was 9.75.

Consider “AAAAAAAAAAAAAAAAAAAAAAAAAAATGAGATACA [GTGCAC_negctrl_site160]”, for which the “gcPBM binding intensity (ln)” value came to 9.13.

As to “AAAAATAAAGGATATACACACTAATTATATATATAT [CACACA_site5550]”, the “gcPBM binding intensity (ln)” value came to 9.51.

In the case of “TATAAATATACAAACACACATACAAACATATATATA [CACACA_site1120]”, the “gcPBM binding intensity (ln)” value is 9.91.

Turning to “AACTTTGGCAAACACACACACACACCCACACCCACA [CACACA_site588]”, the “gcPBM binding intensity (ln)” value came out at 10.3.

“TTAAACGTACATAATACACACACATGTAGACATATA [CACACA_site8635]”: the “gcPBM binding intensity (ln)” value was 9.79.

Regarding “GAAATGGGTAAACATACACACACACCGATATATATA [CACACA_site8610]”, the “gcPBM binding intensity (ln)” value amounted to 9.93.

For the sequence “AACATACATAAACACACACACACACCCACAGAGACA [CACACA_site4430]”, the “gcPBM binding intensity (ln)” value was determined as 10.4.

Regarding “TAAATAAATTTATACACACACACACGGATATAAATA [CACACA_site6532]”, the “gcPBM binding intensity (ln)” value was 10.1.

With “TCATAATGAAAACAAGCACACATACATAAAATAAAA [CACACA_site9069]”, the “gcPBM binding intensity (ln)” value is 9.7.

In the case of “CACAAATATACAAATACACACAAATATACACATATA [CACACA_site7176]”, the “gcPBM binding intensity (ln)” value turned out to be 9.77.

For the sequence “CAAAAGGATATGCACACACACACACGGATATTTATA [CACACA_site7099]”, the “gcPBM binding intensity (ln)” value was determined as 10.2.

Take “TTTTTTTTTTGTTGTTGTACTCTTATATTTTTATAT [XGTACX_site6178]”: the “gcPBM binding intensity (ln)” value was determined as 9.7.

As to “TTACAAATAATTTGTTGTACGCTTTTTTTCTTTTTT [XGTACX_site7199]”, the “gcPBM binding intensity (ln)” value turned out to be 9.48.

On to “TATTTTATACATATTTTACACACTAATATATACATA [CACACA_site7998]”, for which the “gcPBM binding intensity (ln)” value came out at 9.42.

“TTGTTTCTCTTTAAAAGTACAAAAATGGTTACATAT [XGTACX_site3109]”: the “gcPBM binding intensity (ln)” value stood at 8.95.

On to “TAATATACTTAATACACACACGAATATTTATAAATA [CACACA_site6675]”, for which the “gcPBM binding intensity (ln)” value came to 9.73.

Take “CAATCAAATGGACACACACACACCTAAACATAAAAG [CACACA_site5524]”: the “gcPBM binding intensity (ln)” value was 10.2.

Consider “TTTTTTTTTTTTGTCACACATATGGAATATATCTAT [CACACA_site5899]”, for which the “gcPBM binding intensity (ln)” value turned out to be 9.26.

On to “CAATATAAAAAACACACACACAAACATATATTTATA [CACACA_site3703]”, for which the “gcPBM binding intensity (ln)” value was found to be 10.1.

Take “GCCATTGTACCATCCACACACATATAAATATGTATA [CACACA_site7303]”: the “gcPBM binding intensity (ln)” value is 9.85.

Take “TATATCTCATAGTATACACACACACCCACCCACATA [CACACA_site8513]”: the “gcPBM binding intensity (ln)” value was found to be 10.3.

Consider “CACAAACACCCAAACACACACACACCGACATACATA [CACACA_site4410]”, for which the “gcPBM binding intensity (ln)” value came to 10.

In the case of “AAAAATAAATAAGACACACACAAAAAAAAAAAAAAA [CACACA_site1432]”, the “gcPBM binding intensity (ln)” value was determined as 9.54.

For the sequence “AAATATAATAAAATGACACACGCATATATATATATA [CACACA_site8900]”, the “gcPBM binding intensity (ln)” value is 9.38.

Turning to “AAAACTTTTTTAACAGAAAAATAGGGATACAATATA [CACACA_negctrl_site1708]”, the “gcPBM binding intensity (ln)” value was 9.35.

Turning to “TATGATTTTTATATATGTACGTATGGTGTTTTACAA [XGTACX_site6100]”, the “gcPBM binding intensity (ln)” value is 9.21.

As for “ATATATTATATAAAAAGTACTAAAATAGTAAGATGT [XGTACX_site7493]”, the “gcPBM binding intensity (ln)” value came to 9.65.

“ATGGGACATATATATACACACATATATATATATATA [CACACA_site1202]”: the “gcPBM binding intensity (ln)” value came out at 9.46.

Take “AAGAGAAATGGGCACACACACACATATTATATATAT [CACACA_site1531]”: the “gcPBM binding intensity (ln)” value amounted to 10.1.

On to “AATATAAGCAAATACACACACACATATAAATATGTA [CACACA_site7741]”, for which the “gcPBM binding intensity (ln)” value came to 10.2.

With “AGCACAGACGGACACACACACACACCCACAGACACA [CACACA_site4358]”, the “gcPBM binding intensity (ln)” value stood at 10.2.

For “TAAACACCCATATAAACACACATATAAACACCCATA [CACACA_site5382]”, the “gcPBM binding intensity (ln)” value was found to be 9.84.

“GAGAAATGGGGACACACACACATATTATAGATATAT [CACACA_site6829]”: the “gcPBM binding intensity (ln)” value worked out at 10.1.

As to “CATACATACAAACACACACACACACCGATATATATA [CACACA_site8952]”, the “gcPBM binding intensity (ln)” value came out at 10.3.

Consider “AATAATAGAAGCACCCACCCACCACCACCCACACAT [CACACA_negctrl_site1033]”, for which the “gcPBM binding intensity (ln)” value was found to be 11.1.
